For eight compounds, growth results are on record in PubChem BioAssay (NCI).

This is part of a sample that, as a whole, favours compounds with a hit. Of some 83,000 tested, about 20% had one in any assay.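 Activity criterion: percent growth below 10, measured after cells in 96-well plates were exposed to a single compound concentration for 48 hours.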 A number with no mark means an inactive call. Active and inactive are the calls of the source.

Holding throughout (assay): NCI-60 one-dose screen, 48 h (100 = growth as untreated, 0 = no growth, -100 = all killed)
Holding throughout (details): 10 µM unless noted

The test system of assay [1] is SK-MEL-2 melanoma.
Assay [2] concerns EKVX NSCLC.
Assay [3] has as its system SN12C renal.
Assay [4] has as its system UO-31 renal.
The subject of assay [5] is TK-10 renal.
The test system of assay [6] is ACHN renal.
Assay [7] relates to CAKI-1 renal.
Assay [8] relates to A498 renal.
Assay [9] relates to CCRF-CEM leukemia.
Assay [10] deals with MOLT-4 leukemia.
In assay [11] the test system is SR leukemia.
The test system of assay [12] is RPMI-8226 leukemia.
Assay [13] concerns OVCAR-8 ovarian.
For assay [14], the system named is OVCAR-4 ovarian.
For assay [15], the system named is SK-OV-3 ovarian.
Assay [16] deals with IGROV1 ovarian.
Assay [17] relates to OVCAR-3 ovarian.
In assay [18] the test system is HS 578T breast.
For assay [19], the system named is NCI/ADR-RES ovarian.
The subject of assay [20] is OVCAR-5 ovarian.

Turning to `CCCCCC(/C=N\NC(=S)N/N=C/C(=C/c1ccccc1)CCCCC)=C\c1ccccc1`, the growth in assay [1] was 80.9%; in assay [2] it was 76.6%; in assay [3], 68.1%; in assay [4], 45.4%; in assay [5], 87.3%; in assay [6], 69.3%. The growth in [7] was 42.1%; in [8], 70.1%; in [9], 31.1%; in [10] it was 42%; in [11] it was 56.2%; in [12], 44.7%. Further, the growth in assay [13] is 64.4%; in assay [14] it was 56.2%; in [15] it was 85.9%; in [16] it was 64.1%; in assay [17], 26.2%; in assay [18], 73.8%. Moreover, the growth in assay [19] is 60.2%.
For the compound `N=C(N)c1ccc(-c2ccc(-c3ccc(Cl)c(Cl)c3)s2)nc1`, the growth is 102% in assay [1]; 62.8% in assay [2]; 36.6% in [3]; 32.7% in [4]; 112% in assay [5]; -62.8% (active) in assay [6]. The growth is -60.1% (active) in assay [7]; 90.7% in assay [8]; -1.55% (active) in assay [9]; -26.3% (active) in [10]; 3.84% (active) in assay [11]; -8.11% (active) in [12]. The growth in [13] is -19.9% (active); in assay [14] it was 16.3%; in assay [15] it was 86.6%; in [16] it was -40.6% (active); in assay [17], -77.8% (active); in assay [18] it was 67.6%. The growth in [19] is 82.9%.
Take `COCCn1cc(-c2csc(-c3cn(C)c4ccc(Br)cc34)n2)c2cccnc21`: the growth is 65.6% in assay [1]; 58.4% in assay [2]; 69.1% in [3]; 61.9% in assay [4]; 61.5% in assay [5]; 57.1% in assay [6]. For the same compound, the growth in assay [7] was 65%; in [8], 45.6%; in assay [9], 67.4%; in assay [10] it was 63.4%; in assay [11] it was 31.3%; in assay [12], 60.7%. Moreover, the growth is 56.3% in assay [13]; 71% in assay [14]; 71.9% in assay [15]; 80.2% in assay [16]; 80.3% in assay [17]; 63% in assay [18]. Further, in assay [19], the growth is 60%.
With `Cc1ccc(-c2nc([P+](c3ccccc3)(c3ccccc3)c3ccccc3)c(S(=O)(=O)c3ccc(C)cc3)o2)cc1`, the growth in assay [1] was 22.1%; in assay [2] it was 22.6%; in assay [3], 3.91% (active); in [4], 14.9%; in assay [5], 2.83% (active); in assay [6], -13.4% (active). Moreover, the growth was 5.62% (active) in assay [7]; -0.861% (active) in assay [8]; -6.52% (active) in [9]; -3.24% (active) in [10]; -28.2% (active) in [12]; 8.26% (active) in [13]. The growth in [20] was 25.1%; in assay [14], 14.2%; in assay [15], 64.8%; in [16], 26.4%; in [17] it was 0.238% (active); in assay [18] it was -9.93% (active). The growth in assay [19] is 59.5%.
As to `CN(c1cc2ncc(=O)[nH]c2cc1NC(N)=NCc1ccc(Cl)cc1)C1CCCCC1`, the growth in [1] is 92.7%; in assay [2], 82.6%; in assay [3], 67.9%; in assay [4], 91%; in [5] it was 85.2%; in assay [6], 98.3%. Moreover, the growth is 98.5% in assay [7]; 80.5% in assay [8]; 21.9% in assay [9]; 35.5% in assay [10]; -22.7% (active) in assay [11]; 8.99% (active) in assay [12]. For the same compound, the growth in assay [13] was 70.4%; in assay [14], 72.7%; in assay [15], 84.7%; in [16] it was 61.6%; in [17] it was 82.3%; in assay [18] it was 64.2%. Also, the growth in assay [19] was 115%.
As to `O=[N+]([O-])c1ccc(O)cc1Br`, the growth in assay [1] is 97.8%; in [2] it was 98%; in assay [3], 98%; in assay [4], 83.8%; in [5] it was 99.9%; in assay [6] it was 99.2%. The growth in [7] is 94.5%; in assay [8], 81.6%; in assay [9] it was 95.2%; in assay [10], 104%; in assay [11], 99.1%; in assay [12], 91.4%. Further, the growth is 100% in assay [13]; 89.3% in [14]; 101% in assay [15]; 101% in assay [16]; 106% in assay [17]; 98.4% in [18]. Also, in [19], the growth is 98.9%.
For the compound `COc1cc(-c2nccc3[nH]c(-c4ccc5cc[nH]c5c4)nc23)cc(OC)c1OC`, the growth in assay [1] was 15.2%; in assay [2], 30.9%; in [3], 30.9%; in assay [4], 13.6%; in [5], 10.7%; in [6], 2.78% (active). In addition, the growth is 29.7% in assay [7]; -2.61% (active) in [8]; 5.28% (active) in [9]; 18.5% in assay [10]; -43% (active) in [12]; 12.4% in [13]. Moreover, the growth in assay [20] is 41.5%; in [14] it was 39.3%; in [15], 1.3% (active); in [16] it was 29.5%; in [17] it was 2.2% (active); in assay [18] it was 31.1%. Also, the growth in assay [19] was 12.7%.
In the case of `COc1cc(-c2nc3sccn3c2-c2ccnc(NCCNS(=O)(=O)c3ccccc3)n2)ccc1F`, the growth is 54.2% in [1]; 61.5% in assay [2]; 46.4% in assay [3]; 16.1% in assay [4]; 57% in assay [5]; 41.1% in assay [6]. In addition, the growth in assay [7] was 26.9%; in assay [8], 48.9%; in [9], 30.9%; in [10] it was 24.7%; in assay [11], 45.3%; in [12] it was 31%. For the same compound, the growth in [13] is 46.1%; in assay [14], 52.3%; in assay [15], 52.5%; in assay [16], 43.1%; in [17], 74.9%; in [18], 69.6%. Further, in assay [19], the growth was 47%.
